Records with an inconclusive call do not appear. Activity calls are given as the source filed them. How the source made its calls, unless noted: active means hit-call score of the fitted dose curve at least 0.9, where 1 is the maximum; inconclusive means response in the unintended direction; inactive means score below 0.9.

Chain of zebrafish Thyroid Hormone Receptor beta (TRb), thrb (gene 30607) (Q9PVE4 whole entry, looked up, the tested form may be a part): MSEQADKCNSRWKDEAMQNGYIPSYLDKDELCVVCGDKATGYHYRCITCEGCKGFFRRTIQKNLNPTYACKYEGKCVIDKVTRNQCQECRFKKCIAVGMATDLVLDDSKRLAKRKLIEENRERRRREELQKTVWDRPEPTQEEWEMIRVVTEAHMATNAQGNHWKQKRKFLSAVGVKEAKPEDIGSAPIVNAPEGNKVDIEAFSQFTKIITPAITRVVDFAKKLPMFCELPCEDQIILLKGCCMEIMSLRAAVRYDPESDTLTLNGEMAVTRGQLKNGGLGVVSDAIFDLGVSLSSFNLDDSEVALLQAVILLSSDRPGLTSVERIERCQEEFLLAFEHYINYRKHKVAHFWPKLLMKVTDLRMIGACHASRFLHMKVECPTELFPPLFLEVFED

One experiment deals with zebrafish Thyroid Hormone Receptor alpha (TRa), thraa (gene 30670) (UniProt Q98867). Nature of the experiment: ATG_zfTRa_XSP2: Attagene TRANS-FACTORIAL Multi-Species (XSP1) HepG2 Assay for zebrafish Thyroid Hormone Receptor alpha (TRa) (AID 2283832).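 Further: actives raise zebrafish TRa-Gal4 reporter transcript above DMSO baseline.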 The method, boiled down: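 Chimeric receptor-Gal4 activity was assessed in transfected human liver HepG2 cells 24 h after dosing, using reporter transcript levels detected by RT-PCR and capillary electrophoresis. DMSO served as baseline.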
Chain of zebrafish Thyroid Hormone Receptor alpha (TRa), thraa (gene 30670) (Q98867 whole entry, looked up, the tested form may be a part): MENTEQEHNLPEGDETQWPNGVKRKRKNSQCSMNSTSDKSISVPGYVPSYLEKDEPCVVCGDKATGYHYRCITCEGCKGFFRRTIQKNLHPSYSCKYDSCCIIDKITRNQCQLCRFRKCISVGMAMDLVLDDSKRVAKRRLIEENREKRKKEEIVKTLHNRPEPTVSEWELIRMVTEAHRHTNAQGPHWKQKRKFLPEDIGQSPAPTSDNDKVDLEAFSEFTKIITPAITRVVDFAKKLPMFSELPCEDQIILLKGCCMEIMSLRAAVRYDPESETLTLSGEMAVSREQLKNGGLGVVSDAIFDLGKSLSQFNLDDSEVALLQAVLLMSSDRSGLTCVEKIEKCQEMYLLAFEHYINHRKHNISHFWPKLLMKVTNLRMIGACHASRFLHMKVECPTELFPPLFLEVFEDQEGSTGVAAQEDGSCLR
In the case of `CC(=O)O[C@]1(C(C)=O)CC[C@H]2[C@@H]3C=C(Cl)C4=CC(=O)[C@@H]5C[C@@H]5[C@]4(C)[C@H]3CC[C@@]21C`, the compound was called inactive.
Still for that read-out and setting: the result for `CCN(CC)CCOc1ccc(C(=C(Cl)c2ccccc2)c2ccccc2)cc1` reads “inactive”.
On the same count and under the same terms, the result for `CC(=O)[C@@]1(O)CC[C@H]2[C@@H]3CCC4=CC(=O)CC[C@]4(C)[C@H]3CC[C@@]21C` reads “inactive”.

The next experiment relates to zebrafish Peroxisome Proliferator-activated Receptor gamma (PPARg), gene 557037. Nature of the experiment: ATG_zfPPARg_XSP2: Attagene TRANS-FACTORIAL Multi-Species (XSP2) HepG2 Assay for zebrafish Peroxisome Proliferator-activated Receptor gamma (PPARg) (AID 2283833).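 Further: actives increase reporter signal over DMSO so AC50 reflects activation.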 The method, boiled down:
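Multi-species TRANS format in HepG2, 24 h dosing; medium also contained 3 nM 6-alpha-fluorotestosterone and 1.5 nM norgestrel to stimulate androgen receptor. Zebrafish PPARg-GAL4 induced reporter mRNA was measured by RT-PCR/capillary electrophoresis.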
With `CC(=O)O[C@]1(C(C)=O)CC[C@H]2[C@@H]3C=C(Cl)C4=CC(=O)[C@@H]5C[C@@H]5[C@]4(C)[C@H]3CC[C@@]21C`, the compound was called inactive.
For `CCN(CC)CCOc1ccc(C(=C(Cl)c2ccccc2)c2ccccc2)cc1`, the outcome was inactive.
With `Cc1c(C)c2c(c(C)c1O)CCC(C)(COc1ccc(CC3SC(=O)NC3=O)cc1)O2` (stereo unspecified), the compound was classed as inactive.

System in another experiment: not listed separately
The experiment can be described thus: ATG_M_61_XSP2: Attagene TRANS-FACTORIAL Multi-Species (XSP2) HepG2 Assay for M61 Transcription Factor (Internal Marker) (AID 2283835; active means hit-call score of the fitted dose curve at least 0.9, where 1 is the maximum; inactive means score below 0.9;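 further: reporter mRNA of an internal background marker read by RT-PCR and capillary electrophoresis; active means a rise in signal above the DMSO baseline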). Put shortly:
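HepG2 cells transiently transfected with multiple GAL4-UAS reporter units; 3 nM 6-alpha-fluorotestosterone and 1.5 nM norgestrel present to stimulate androgen receptor. After 24 h compound exposure, reporter mRNA measured by RT-PCR and capillary electrophoresis fluorescence, gain-of-signal versus DMSO baseline.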
Turning to `CC(=O)O[C@]1(C(C)=O)CC[C@H]2[C@@H]3C=C(Cl)C4=CC(=O)[C@@H]5C[C@@H]5[C@]4(C)[C@H]3CC[C@@]21C`, the outcome was inactive.
For `CCN(CC)CCOc1ccc(C(=C(Cl)c2ccccc2)c2ccccc2)cc1`, the result was inactive.
As for `Cc1c(C)c2c(c(C)c1O)CCC(C)(COc1ccc(CC3SC(=O)NC3=O)cc1)O2` (stereo unspecified), the result was inactive.

The next experiment concerns the target zebrafish Thyroid Hormone Receptor beta (TRb), thrb (gene 30607) (UniProt Q9PVE4). The experiment can be described thus: ATG_zfTRb_XSP2: Attagene TRANS-FACTORIAL Multi-Species (XSP1) HepG2 Assay for zebrafish Thyroid Hormone Receptor beta (TRb) (AID 2283836).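 On AC50: potency for induction of reporter signal above DMSO so agonist direction.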 Put shortly:
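Fluorescence of labelled reporter cDNA fragments, separated by capillary electrophoresis, gives mRNA induction from exogenous NR-Gal4 chimeras in transiently transfected HepG2 cells after 24 h dosing; 3 nM 6-alpha-fluorotestosterone and 1.5 nM norgestrel included in the run.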
As to `CC(=O)O[C@]1(C(C)=O)CC[C@H]2[C@@H]3C=C(Cl)C4=CC(=O)[C@@H]5C[C@@H]5[C@]4(C)[C@H]3CC[C@@]21C`, the compound was classed as inactive.
On the same count and under the same terms, the result for `CCN(CC)CCOc1ccc(C(=C(Cl)c2ccccc2)c2ccccc2)cc1` reads “inactive”.
For the compound `CC(=O)[C@@]1(O)CC[C@H]2[C@@H]3CCC4=CC(=O)CC[C@]4(C)[C@H]3CC[C@@]21C`, the result was inactive.
`Cc1c(C)c2c(c(C)c1O)CCC(C)(COc1ccc(CC3SC(=O)NC3=O)cc1)O2` (stereo unspecified): the AC50 was 2.66 µM (active).

For a further experiment, the system named is Sodium/Iodide Symporter (NIS), SLC5A5 (gene 6528). Nature of the experiment: CPHEA_Stoker_NIS_Inhibition_RAIU: CPHEA's Radioactive Iodide Uptake (RAIU) Assay for Sodium/Iodide Symporter (NIS) Inhibition, Stoker and Laws Labs (AID 2283841). The method, boiled down:
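Iodide uptake through human NIS is measured in an engineered HEK293T line. Cells take up 125I (329pM final) for 2 hours at room temperature alongside chemicals at 0.001–100uM. Retained radioactivity is counted, and the signal is expressed against DMSO controls.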
Regarding `O=Cc1ccccc1C=O`, the outcome was inactive.
On to `CN(C)CCCN1c2ccccc2Sc2ccc(Cl)cc21`, for which the result was inactive.
For the compound `CCCCCCCCCCCCCCOS(=O)(=O)O`, the outcome was inactive.
Regarding `Cc1ccc(-c2cc(C(F)(F)F)nn2-c2ccc(S(N)(=O)=O)cc2)cc1`, the outcome was inactive.
Consider `CC(=O)O[C@]1(C(C)=O)CC[C@H]2[C@@H]3C=C(Cl)C4=CC(=O)[C@@H]5C[C@@H]5[C@]4(C)[C@H]3CC[C@@]21C`, for which the result was inactive.
`CCN(CC)CCOc1ccc(C(=C(Cl)c2ccccc2)c2ccccc2)cc1`: the result was inactive.
For `CCC(C)N(C)C(=O)c1cc2ccccc2c(-c2ccccc2Cl)n1` (stereo unspecified), the AC50 is 30 µM (active).
Regarding `CC(COCC(C)OC(=O)c1ccccc1)OC(=O)c1ccccc1` (stereo unspecified), the outcome was inactive.
`Cc1c(C)c2c(c(C)c1O)CCC(C)(COc1ccc(CC3SC(=O)NC3=O)cc1)O2` (stereo unspecified): the AC50 is 50 µM (active).
In the case of `CC(=O)OCC(COC(C)=O)OC(C)=O`, the outcome was inactive.
On to `O=C(Oc1ccccc1)c1cccc(C(=O)Oc2ccccc2)c1`, for which the result was inactive.
Take `CCCCCCC(CCCCCCCCCCC(=O)OCC(COC(C)=O)OC(C)=O)OC(C)=O` (stereo unspecified): the outcome was inactive.
In the case of `O=C1OC(c2ccc(O)cc2)(c2ccc(O)cc2)c2ccccc21`, the AC50 is 0.722 µM (active).
